An excerpt weighted towards active compounds, which were near 2.3% of everything screened.
Jurkat NFkB inh = inhibitors of induced NF-kB luciferase reporter, primary screen, TCR NF-kB activation inhibitor project, cell-based, luminescence, uHTS; inhibition, % at 4 µM; AID 435003, 2010; Jurkat, PMA/ionomycin-induced NF-kB luciferase reporter; actives 0.53% (n = 330,000); in the data active = inhibition above about 50%
Gli-Sufu antag = Gli-Sufu pathway antagonists, primary screen, luciferase luminescence, Sufu-KO-LIGHT cells, uHTS. Sufu-KO-LIGHT fibroblasts, Gli luciferase reporter luminescence. inhibition, % at 5 µM. actives 0.74% (n = 340,000). AID 588413, 2011;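 active = inhibition above about 55%, limit read from the data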;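 also: 0% = DMSO-treated cells and 100% = wells with medium but no cells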
697 NFkB inh = inhibitors of PMA/ionomycin-induced NF-kB reporter, 697 cells, primary screen, B-cell NF-kB inhibitor project, cell-based, luminescence, uHTS. 697 B-cell NF-kB luciferase reporter, 16 h. inhibition, % at 4 µM. actives 0.33% (n = 330,000). AID 435022, 2010; in the data active = inhibition above about 35%
TAG inh = inhibitors of triacylglycerol accumulation, primary screen, cell-based, uHTS, fluorescence, H9c2 | actives 0.66% (n = 230,000) | AID 651582, 2012 | H9c2 cells, Nile Red lipid (TAG) fluorescence; cells loaded with 200 µM oleic acid | inhibition, % at 12.5 µM;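 active = pattern-corrected inhibition of lipid staining of at least 50% with the nuclear-stain viability signal not falling by more than 50%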;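 also: 0% = DMSO wells and 100% = triacsin C control wells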
Shn3 3UTR inh = reduction of Shn3 3'UTR firefly luciferase signal, primary screen, Schnurri-3 inhibitor project, cell-based, Clone20 osteoblasts, set 2; Clone20 osteoblast Shn3 3'UTR firefly luciferase, 24 h; inhibition, % at 12.5 µM; actives 0.52% (n = 360,000); AID 588674, 2011;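 active = mean inhibition of at least 75% with every replicate also reaching 75%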;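 also: 0% = median of neutral control wells and 100% = pilot-screen positive control compound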
aSyn 5UTR inh = MLPCN primary screen, SNCA 5' untranslated region; alpha-synuclein 5'UTR reporter, inhibitor activity; inhibition, % (tested at 7.5 µM); actives 0.82% (n = 300,000); AID 1813, 2009; in the data active = inhibition above about 60%;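 also: H4 neuroglioblastoma cells stably carrying SNCA 5'UTR luciferase fusion; 0% = DMSO wells and 100% = positive control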
Starred values were filed as active, the others as inactive; ? = inconclusive; / = not tested or not shown; ! = not confirmed by another sample.

SMILES	Jurkat NFkB inh	Gli-Sufu antag	697 NFkB inh	TAG inh	Shn3 3UTR inh	aSyn 5UTR inh
CCC(OC(=O)c1ccc(S(C)(=O)=O)c([N+](=O)[O-])c1)C(=O)NC1C2CC3CC(C2)CC1C3 (stereo not drawn)	/	/	/	74	96*	/
CC1=NN(c2nc(N)nc(/C(C#N)=C/c3ccc([N+](=O)[O-])o3)n2)C(C)(C)C1	/	31	/	49	98*	/
CCOc1ccc(CCNC(=O)Nc2ccccc2C)cc1OCC	-7	12	7	/	22	20
CCOc1ccc(CCNC(=O)CCC(=O)c2cccs2)cc1OCC	-7	-3	17	17	-10	/
Cc1nc(SCCC(=O)O)c2cc(-c3ccccc3)sc2n1	26	17	24	/	-3	67*
OCc1ccc(O)c2ncccc12	32	22	-54	/	82	66*
CC1(c2nnc(-c3cccc(Cl)c3)o2)CC(c2ccc(Cl)cc2)=NO1 (stereo not drawn)	-2	21	10	1	-6	-3
C#CC[N+](CC)(CC)CC#Cc1ccccc1	14	5	5	11	-40	-7
COc1ccc(C2=Nn3c(nnc3-c3ccccc3)SC2)cc1OC	18	-3	-5	/	6	?
CCCN(C(=O)/C=C/c1nc2ccccc2s1)C1CCS(=O)(=O)C1 (stereo not drawn)	-10	1	9	6	-4	/
Brc1ccc2nc(N3CCN(c4ccccc4)CC3)sc2c1	-142	-18	-175	6	1	-143
CCOC(=O)C1CCN(C(=O)C2(NC(=O)Nc3ccccc3C)CCCCC2)CC1	5	36	9	/	10	1
COCCNC(=O)c1ccccc1NC(=O)CN(c1ccc2c(c1)OCO2)S(C)(=O)=O	-6	-15	0	/	-8	1
COc1cc(-c2onc3ccc(Br)cc23)cc(OC)c1OC	3	18	7	19	3	66*
CN(C)CCCN1c2ccccc2Sc2ccc(Cl)cc21	-11	13	11	50*!	-11	-4
COc1cc2ccccc2cc1C(=O)N1CCN(C(C)=O)CC1	7	0	-6	-7	-13	-13
C=C1CCN(C(C)C(=O)OC)S(=O)(=O)c2ccccc21 (stereo not drawn)	-5	-27	-8	55*	-11	1
CC(C)OC(=O)/C(C#N)=C/c1cn(Cc2ccccc2)c2ccccc12	6	1	5	/	-13	75*
Cc1ccc(CNc2nc3cc(-c4ccccc4C)sc3c(=O)n2C)c(C)c1	/	/	/	0	-4	/
Cc1ccc(NC(=O)c2cc(S(=O)(=O)NCCC3=CCCCC3)ccc2F)cc1F	20	21	-44	3	92*	4
CCN(CC)c1ccc(/C=N/N2CC(=O)NC2=S)cc1	9	1	6	-9	53	/
CCOC(=O)c1[nH]c2c(c1C)C(=O)CC(c1ccc(OC)c(OC)c1)C2 (stereo not drawn)	-8	9	-12	-4	-5	-20
CC(OC(=O)c1ccc(S(C)(=O)=O)c([N+](=O)[O-])c1)C(=O)NC1C2CC3CC(C2)CC1C3 (stereo not drawn)	/	/	/	65*	98*	/
Cc1cc2ncc(-c3ncc(C(F)(F)F)cc3Cl)cn2n1	-96	-13	-87	/	-27	65*
C=CCNC(=O)c1ccc(OC2CCN(S(=O)(=O)N(C)C)CC2)cc1	-45	0	-56	-3	-34	-162
CC(=O)OC(COc1cccc(C)c1)Cn1cnc2ccccc21 (stereo not drawn)	-8	-5	-25	13	21	2
Cc1[nH][nH]c(=O)c1C(c1c(C)[nH][nH]c1=O)c1cn(Cc2ccc(Cl)c(Cl)c2)c2ccccc12	/	2	/	/	12	90*
Cc1nc2cc(N3CCCCC3)c(NC(=O)c3ccncc3)cc2c(=O)n1Cc1ccc(Cl)cc1	-20	/	-35	/	/	62*
COc1ccccc1N1CCN(c2nc(C)nc3c2oc2ccccc23)CC1	/	21	/	/	23	90*
Cc1ccc2nc(N3CCN(c4cccc(C)c4C)CC3)c3nnnn3c2c1	-2	5	-14	-1	7	25
